Assay results taken from PubChem BioAssay AID1159580 (chemical genetic matrix, 2015).
Among all 5,500 compounds or so, about 2,000 (36%) were called active. Roughly 18% stayed inconclusive and do not appear here. Rule as the data show it: active = normalized growth mostly below about 0.91 (no sharp cut-off); inconclusive = no clear call, values can overlap the other calls; inactive = mostly above about 0.92. Some of the results follow.

Experiment: chemical genetic growth profiling, strain panel (AID 1159580);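 also: tested at 20 µM; growth read once vehicle control cultures reached saturation at 30 °C; 1 = growth at the plate median or of vehicle wells; lower values mean less growth of the strain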
Conditions: growth OD

Measured: normalized growth

Nc1cc(-c2ccncc2)c[nH]c1=O
active: S. cerevisiae deletion strains, locus YKL160W, strain elf1, active compounds read low 0.689 | S. cerevisiae deletion strains, locus YKR001C, strain vps1, active compounds read low 0.765 | S. cerevisiae deletion strains, locus YLL001W, strain dnm1, active compounds read low 0.687 | S. cerevisiae deletion strains, locus YLL026W, active compounds read low 0.826 | S. cerevisiae deletion strains, locus YLR027C, strain aat2, active compounds read low 0.831 | S. cerevisiae deletion strains, locus YLR221C, strain rsa3, active compounds read low 0.778 | S. cerevisiae deletion strains, locus YLR258W, strain gsy2, active compounds read low 0.673 | S. cerevisiae deletion strains, locus YLR320W, strain mms22, active compounds read low 0.273 | S. cerevisiae deletion strains, locus YLR330W, strain CHS5, active compounds read low 0.878 | S. cerevisiae deletion strains, locus YLR370C, strain arc18, active compounds read low 0.514 | S. cerevisiae deletion strains, locus YML016C, strain PPZ1, active compounds read low 0.899 | S. cerevisiae deletion strains, locus YMR058W, strain fet3, active compounds read low 0.871 | S. cerevisiae deletion strains, locus YMR205C, strain PFK2, active compounds read low 0.559 | S. cerevisiae deletion strains, locus YMR223W, strain ubp8, active compounds read low 0.848 | S. cerevisiae deletion strains, locus YNL071W, strain lat1, active compounds read low 0.39 | S. cerevisiae deletion strains, locus YNL209W, strain ssb2, active compounds read low 0.914 | S. cerevisiae deletion strains, locus YNL233W, strain BNI4, active compounds read low 0.82 | S. cerevisiae deletion strains, locus YNL248C, strain rpa49, active compounds read low 0.517 | S. cerevisiae deletion strains, locus YNL307C, strain MCK1, active compounds read low 0.163 | S. cerevisiae deletion strains, locus YNR049C, strain mso1, active compounds read low 0.889 | S. cerevisiae deletion strains, locus YOR061W, strain CKA2, active compounds read low 0.887 | S. cerevisiae deletion strains, locus YOR070C, strain gyp1, active compounds read low 0.814 | S. cerevisiae deletion strains, locus YOR083W, strain WHI5, active compounds read low 0.858 | S. cerevisiae deletion strains, locus YOR106W, strain vam3, active compounds read low 0.587 | S. cerevisiae deletion strains, locus YOR136W, strain idh2, active compounds read low 0.899 | S. cerevisiae deletion strains, locus YOR265W, strain rbl2, active compounds read low 0.768 | S. cerevisiae deletion strains, locus YOR270C, strain vph1, active compounds read low 0.451 | S. cerevisiae deletion strains, locus YPL051W, strain arl3, active compounds read low 0.792 | S. cerevisiae deletion strains, locus YPL106C, strain sse1, active compounds read low 0.555 | S. cerevisiae deletion strains, locus YPL240C, strain hsp82, active compounds read low 0.839 | S. cerevisiae deletion strains, locus YPR163C, strain tif3, active compounds read low 0.603 | S. cerevisiae deletion strains, strain wtn01, active compounds read low 0.848
inactive: S. cerevisiae deletion strains, locus YJR043C, strain POL32, active compounds read low 0.89 | S. cerevisiae deletion strains, locus YJR066W, strain TOR1, active compounds read low 0.973 | S. cerevisiae deletion strains, locus YJR075W, strain HOC1, active compounds read low 0.942 | S. cerevisiae deletion strains, locus YKL009W, strain mrt4, active compounds read low 0.977 | S. cerevisiae deletion strains, locus YKL068W, active compounds read low 0.977 | S. cerevisiae deletion strains, locus YKL085W, strain MDH1 (second series), active compounds read low 0.989 | S. cerevisiae deletion strains, locus YKL085W, strain MDH1, active compounds read low 0.989 | S. cerevisiae deletion strains, locus YKL190W, strain CNB1, active compounds read low 0.974 | S. cerevisiae deletion strains, locus YKR026C, strain gcn3, active compounds read low 0.947 | S. cerevisiae deletion strains, locus YKR091W, strain srl3, active compounds read low 0.976 | S. cerevisiae deletion strains, locus YLL041C, strain sdh2, active compounds read low 0.933 | S. cerevisiae deletion strains, locus YLR039C, strain RIC1, active compounds read low 0.981 | S. cerevisiae deletion strains, locus YLR058C, strain SHM2, active compounds read low 0.975 | S. cerevisiae deletion strains, locus YLR102C, strain apc9, active compounds read low 0.983 | S. cerevisiae deletion strains, locus YLR113W, strain HOG1, active compounds read low 1.02 | S. cerevisiae deletion strains, locus YLR262C, strain YPT6 (second series), active compounds read low 1.01 | S. cerevisiae deletion strains, locus YLR262C, strain YPT6, active compounds read low 0.978 | S. cerevisiae deletion strains, locus YLR268W, strain sec22, active compounds read low 0.908 | S. cerevisiae deletion strains, locus YLR342W, strain FKS1 (second series), active compounds read low 0.87 | S. cerevisiae deletion strains, locus YLR342W, strain FKS1, active compounds read low 0.952 | S. cerevisiae deletion strains, locus YLR357W, strain rsc2, active compounds read low 0.972 | S. cerevisiae deletion strains, locus YLR384C, strain iki3, active compounds read low 0.966 | S. cerevisiae deletion strains, locus YLR418C, strain cdc73, active compounds read low 0.882 | S. cerevisiae deletion strains, locus YML032C, strain rad52, active compounds read low 0.986 | S. cerevisiae deletion strains, locus YML120C, strain ndi1, active compounds read low 0.979 | S. cerevisiae deletion strains, locus YML124C, strain tub3, active compounds read low 0.971 | S. cerevisiae deletion strains, locus YMR078C, strain ctf18, active compounds read low 0.949 | S. cerevisiae deletion strains, locus YMR125W, strain sto1, active compounds read low 0.955 | S. cerevisiae deletion strains, locus YMR129W, active compounds read low 0.955 | S. cerevisiae deletion strains, locus YMR231W, strain pep5, active compounds read low 0.965 | S. cerevisiae deletion strains, locus YMR263W, strain SAP30, active compounds read low 0.977 | S. cerevisiae deletion strains, locus YMR307W, strain GAS1, active compounds read low 0.937 | S. cerevisiae deletion strains, locus YNL067W, strain RPL9B, active compounds read low 0.888 | S. cerevisiae deletion strains, locus YNL183C, strain NPR1, active compounds read low 0.977 | S. cerevisiae deletion strains, locus YNL250W, strain rad50, active compounds read low 0.963 | S. cerevisiae deletion strains, locus YNL271C, strain bni1, active compounds read low 0.989 | S. cerevisiae deletion strains, locus YNL298W, strain CLA4, active compounds read low 0.988 | S. cerevisiae deletion strains, locus YNL322C, strain KRE1 (second series), active compounds read low 0.907 | S. cerevisiae deletion strains, locus YNR052C, strain pop2, active compounds read low 0.994 | S. cerevisiae deletion strains, locus YOL006C, strain TOP1, active compounds read low 0.573 | S. cerevisiae deletion strains, locus YOL012C, strain htz1 0.865 | S. cerevisiae deletion strains, locus YOL147C, strain pex11, active compounds read low 0.979 | S. cerevisiae deletion strains, locus YOR001W, strain rrp6, active compounds read low 0.967 | S. cerevisiae deletion strains, locus YOR069W, strain VPS5, active compounds read low 0.967 | S. cerevisiae deletion strains, locus YOR080W, strain dia2, active compounds read low 0.965 | S. cerevisiae deletion strains, locus YOR144C, strain elg1, active compounds read low 0.986 | S. cerevisiae deletion strains, locus YOR184W, strain ser1, active compounds read low 0.893 | S. cerevisiae deletion strains, locus YOR231W, strain MKK1, active compounds read low 1.01 | S. cerevisiae deletion strains, locus YOR290C, strain snf2, active compounds read low 0.91 | S. cerevisiae deletion strains, locus YOR316C, strain cot1, active compounds read low 0.98 | S. cerevisiae deletion strains, locus YPL078C, strain atp4, active compounds read low 0.973 | S. cerevisiae deletion strains, locus YPL241C, strain CIN2, active compounds read low 0.993 | S. cerevisiae deletion strains, locus YPL256C, strain CLN2, active compounds read low 1.08 | S. cerevisiae deletion strains, locus YPR119W, strain clb2, active compounds read low 0.987 | S. cerevisiae deletion strains, locus YPR141C, strain kar3, active compounds read low 0.972 | S. cerevisiae deletion strains, locus YPR167C, strain met16, active compounds read low 0.928 | S. cerevisiae strains, strain wild type, active compounds read low 0.958
